As usually defined, the Inhibition is how much of the control response was suppressed. Higher therefore signals strong suppression.

Here are results for 58 molecules from ChEMBL document CHEMBL1157539, “Thousands of chemical starting points for antimalarial lead identification” (Nature, 2010).

Common to all, as to assay type: functional
The subject of experiment [1] is Plasmodium falciparum. Description: GSK_TCMDC: Inhibition of Plasmodium falciparum 3D7 in whole red blood cells, using parasite LDH activity as an index of growth. Test compounds present at 2uM.
The subject of experiment [2] is Plasmodium falciparum. The experiment in a line: GSK_TCMDC: Inhibition of Plasmodium falciparum Dd2 in whole red blood cells, using parasite LDH activity as an index of growth. Test compounds present at 2uM.
For experiment [3], the system named is HepG2. Description: GSK_TCMDC: Percent inhibition of human HepG2 cell line. Test compounds present at 10uM.

On to `COc1c(C2CCN(CCCCNC(=O)c3ccc(-c4ccc(C(=O)C(F)(F)F)cc4)cc3)CC2)ccc2c1CCCC2`, for which the values for the Inhibition in experiment [1], in experiment [2] and in experiment [3] were 81%, 33% and 99%, respectively.
Take `Cc1nc(C)c(C2CCC(c3ccc(Cl)cc3)CC2)c(O)c1Cl` (centres undefined): the Inhibition worked out at 98% in experiment [1], 97% in experiment [2] and 37% in experiment [3].
`COC(=O)C(C)NCC(=O)c1ccccc1.Cl` (centres undefined): the Inhibition worked out at 97% in experiment [1], 23% in experiment [2] and 5% in experiment [3].
Taken in the same sequence, the figures for `Cl.O=C(CCCCCCc1ccccc1)Nc1ccc2nc3c(c(NCc4ccccc4)c2c1)CCCC3` were 100%, 98% and 19%.
Taken in the same sequence, the figures for `NCC1CCCN1Cc1cccc(-c2ccc(-c3nc4cc(C(F)(F)F)ccc4[nH]3)s2)c1.O=C(O)C(F)(F)F` (centres undefined) were 100%, 96% and 17%.
On to `COCCNCc1ccc(-c2cccc(CNC3CCN(Cc4ccccc4)CC3)c2)cc1.O=C(O)C(F)(F)F`, for which the values for the Inhibition in experiment [1], in experiment [2] and in experiment [3] were 100%, 100% and 30%, respectively.
In the case of `O=C(O)C(F)(F)F.Oc1ccc(CCNc2nc(NCCCOc3ccccc3-c3ccncc3)nc(N3CCNCC3)n2)cc1`, the Inhibition in experiment [1] was 96%; in experiment [2], 0%; in experiment [3], 8%.
`CN(C)CCOc1cccc(NC(=O)Nc2ccc(-c3ccccc3)cc2)c1.O=C(O)C(F)(F)F`: the Inhibition in experiment [1] is 90%; in experiment [2] it was 16%; in experiment [3], 11%.
For `Cc1cccc2c(C(=O)NC3CCN(Cc4ccccc4)CC3)cc(-c3cccnc3)nc12`, the Inhibition in experiment [1] turned out to be 81%; in experiment [2] it was 10%; in experiment [3], 12%.
Taken in the same sequence, the figures for `O=C(O)C(F)(F)F.c1cc(CNCCc2ccncc2)cc(-c2ccc(-c3nc4ccccc4[nH]3)cc2)c1` were 99%, 97% and 28%.
`CC(=O)Nc1cccc(C(=O)Nc2cccc(-c3ccc(-c4nc5cc(F)ccc5[nH]4)s3)c2)c1`: the values for the Inhibition in experiment [1], in experiment [2] and in experiment [3] were 94%, 30% and 88%, respectively.
Take `COc1ccccc1C1CCN(C2CCC(NC(=O)/C=C/c3cccc(C(F)(F)F)c3)CC2)CC1` (centres undefined): the Inhibition in experiment [1] is given as 99%; in experiment [2], 34%; in experiment [3], 38%.
Taken in the same sequence, the figures for `COc1cccc(-n2ncc3c(N/N=C/c4ccc(CN(C)CCN(C)C)cc4)ncnc32)c1` were 100%, 91% and 29%.
For the molecule `CC(C)Oc1ccc(N2CCN(CCCCNC(=O)c3ccc(NC(=O)c4ccc(Cl)cc4)cc3)CC2)c(OC(C)C)c1`, the Inhibition in experiment [1] was 100%; in experiment [2] it was 85%; in experiment [3], 31%.
For `Cc1nnc(N2C(=N)SC(=Cc3ccc(-c4ccc(OC(F)(F)F)cc4)o3)C2=O)s1`, the Inhibition in experiment [1] is on record as 85%; in experiment [2], 58%; in experiment [3], 37%.
On to `COc1cccc(OC)c1-c1ccccc1NC(=O)N1CCCc2cc(C)ccc21`, for which the Inhibition is given as 82% in experiment [1], 84% in experiment [2] and 51% in experiment [3].
Regarding `Cc1nnc2c(N(C(=O)NCCc3ccccc3)C(=O)NCCc3ccccc3)cc3cc(Cl)ccc3n12`, the results for the Inhibition in experiment [1], in experiment [2] and in experiment [3] were 91%, 34% and 0%, respectively.
Taken in the same sequence, the figures for `Cc1cc(=O)[nH]c(-n2nc(C)cc2NC(=O)C(c2ccccc2)c2ccccc2)n1` were 96%, 77% and 31%.
As for `Cc1cnc(C(=O)Nc2ccc3c(c2)CCCN(Cc2c[nH]c4cnccc24)C3)cn1.O=CO`, the Inhibition was 92% in experiment [1], 20% in experiment [2] and 0% in experiment [3].
Regarding `COCC(=O)Nc1nc2ccccc2[nH]1`, the values for the Inhibition in experiment [1], in experiment [2] and in experiment [3] were 98%, 1% and 0%, respectively.
Take `Cc1ccc2cc(NC(=O)c3cccc(C(=O)Nc4ccc5nc(C)ccc5c4)n3)ccc2n1`: the Inhibition in experiment [1] amounted to 92%; in experiment [2], 23%; in experiment [3], 21%.
Take `CCc1c(CCNCCCCCCNCCc2ccccc2)ccc(OC)c1OC.Cl`: the Inhibition worked out at 100% in experiment [1], 3% in experiment [2] and 33% in experiment [3].
As to `CCOc1c(Br)cc(C)cc1CNCCCNc1nc2ccccc2[nH]1.Cl`, the Inhibition in experiment [1] is 93%; in experiment [2], 5%; in experiment [3] it was 24%.
In the case of `CC(C)(CNC(=O)/C=C/c1ccc(C(F)(F)F)cc1)CNc1cc(=O)c2ccccc2[nH]1`, the Inhibition in experiment [1] turned out to be 95%; in experiment [2], 27%; in experiment [3], 0%.
With `O=C(O)C(F)(F)F.Oc1ccc(CCCNc2nc(NCc3cccc4ccccc34)nc(N3CCCNCC3)n2)cc1`, the Inhibition in experiment [1] was found to be 96%; in experiment [2], 62%; in experiment [3], 98%.
Taken in the same sequence, the figures for `O=C(O)C(F)(F)F.c1cc(OCCN2CCCC2)ccc1CNC1CCN(CC2CCCCC2)CC1` were 100%, 54% and 15%.
As to `Cl.N#Cc1ccc(C=CC(=O)NC2CCC(CCN3CCc4ccc(-c5cnccn5)cc4CC3)CC2)cc1` (centres undefined), the Inhibition in experiment [1] was 100%; in experiment [2] it was 87%; in experiment [3], 37%.
On to `NC(=O)C1CCN(Cc2cccc(-c3ccc(-c4nc5cc(C(F)(F)F)ccc5[nH]4)cc3)c2)CC1.O=C(O)C(F)(F)F`, for which the Inhibition is 100% in experiment [1], 94% in experiment [2] and 7% in experiment [3].
Taken in the same sequence, the figures for `Cc1cc(C(F)(F)F)cc(-n2ncc(-c3ccc(C(=O)NCc4ccccc4N)cc3)c2N)n1.O=C(O)C(F)(F)F` were 99%, 89% and 10%.
For `Cc1cc(NCCCCCCNc2cc(C)nc3c(C)cccc23)c2cccc(C)c2n1.Cl`, the Inhibition in experiment [1] is given as 100%; in experiment [2], 9%; in experiment [3], 23%.
For `CCc1cccc(NC(=O)/C=C/c2ccc3c(c2)CN(C)CC3)c1`, the results for the Inhibition in experiment [1], in experiment [2] and in experiment [3] were 94%, 91% and 8%, respectively.
As for `O=C(O)C(F)(F)F.c1cc(CNCC2CCCO2)cc(-c2cccc(-c3nc4ccccc4[nH]3)c2)c1` (centres undefined), the Inhibition is on record as 100% in experiment [1], 7% in experiment [2] and 15% in experiment [3].
For the molecule `Cl.O=c1cc(NCCCNCc2ccc(Cl)c(Cl)c2)[nH]c2ccc(Oc3ccccc3)cc12`, the Inhibition in experiment [1] came out at 92%; in experiment [2] it was 29%; in experiment [3] it was 1%.
`CCc1cc([C@H]2O[C@@H](n3cnc4c(NCC(c5ccccc5)c5ccccc5)nc(NCCNc5ccccn5)nc43)[C@H](O)[C@@H]2O)on1.O=CO`: the Inhibition amounted to 94% in experiment [1], 32% in experiment [2] and 14% in experiment [3].
On to `CCCC(CNCc1ccc(Cl)c(C(F)(F)F)c1)CNc1nc2cnccc2[nH]1.Cl` (centres undefined), for which the Inhibition in experiment [1] came to 99%; in experiment [2] it was 8%; in experiment [3], 26%.
Regarding `Cc1ccc(CCOCCCCCNCC(O)c2cc(Cl)c(N)c(Cl)c2)cc1` (centres undefined), the Inhibition in experiment [1] was found to be 99%; in experiment [2], 98%; in experiment [3], 10%.
In the case of `O=C(N/C(=C/c1cccc([N+](=O)[O-])c1)c1nc2ccccc2[nH]1)c1cccc(Br)c1`, the Inhibition is 85% in experiment [1], 88% in experiment [2] and 0% in experiment [3].
Taken in the same sequence, the figures for `COc1ccc2nccc([C@@H](O)CN3CCC(NC(=O)C(c4ccccc4C)N4CCC(Cc5ccccc5)CC4)CC3)c2c1` (some centres undefined) were 100%, 97% and 10%.
On to `N=C(N)NCCN(Cc1ccccc1)c1ccccc1`, for which the Inhibition in experiment [1] was determined as 100%; in experiment [2], 98%; in experiment [3], 8%.
Regarding `CC1(C)N=C(N)N=C(Nc2ccc(Cl)cc2)N1.Cl`, the Inhibition is reported as 97% in experiment [1], 0% in experiment [2] and 8% in experiment [3].
As for `COC(=O)c1c(NC(=O)c2cccc(C(F)(F)F)c2)sc2c1CCN(Cc1ccccc1)C2.Cl`, the results for the Inhibition in experiment [1], in experiment [2] and in experiment [3] were 84%, 61% and 9%, respectively.
As to `O=C(NCC1CCN(Cc2cccc(C(F)(F)F)c2)C1)c1cc(-c2cccc(F)c2)cs1.O=C(O)C(F)(F)F` (centres undefined), the values for the Inhibition in experiment [1], in experiment [2] and in experiment [3] were 87%, 5% and 19%, respectively.
Taken in the same sequence, the figures for `O=c1cc(NCCCNC(CNCCc2ccccc2)c2cc(Br)cc(Br)c2)[nH]c2ccccc12` (centres undefined) were 93%, 53% and 0%.
Taken in the same sequence, the figures for `COc1ccc(CNc2ncnc3c2[nH]c2ccc(F)cc23)cc1` were 93%, 71% and 38%.
Regarding `CCOC(=O)c1ccc(N(CCCN(CCCN(c2ccc(C(=O)OCC)cc2)S(=O)(=O)c2ccc(C)cc2)CCc2ccc(O)cc2)S(=O)(=O)c2ccc(C)cc2)cc1`, the Inhibition in experiment [1] was found to be 96%; in experiment [2], 74%; in experiment [3], 0%.
`CCOC(=O)C1=C(C)N=c2sc(=Cc3cc(Cl)ccc3O)c(=O)n2C1c1cc(OC)c(OC)cc1Br` (centres undefined): the Inhibition was determined as 97% in experiment [1], 76% in experiment [2] and 6% in experiment [3].
Take `CCN(CC)CC(O)c1cc(-c2ccc(OC)cc2)nc2cc(Cl)ccc12.Cl` (centres undefined): the Inhibition is 99% in experiment [1], 98% in experiment [2] and 12% in experiment [3].
Taken in the same sequence, the figures for `COc1cc(-c2nc3c4ccccc4c4ccccc4c3[nH]2)cc(OC)c1OC` were 90%, 10% and 4%.
With `O=C(/C=C/c1ccc(Cl)c(Cl)c1)NC1CCC(CN2CCC(c3nc4ccccc4n3CCCO)CC2)CC1` (centres undefined), the Inhibition in experiment [1] worked out at 99%; in experiment [2], 28%; in experiment [3], 28%.
For the molecule `Cl.Cl.N=C(N)c1ccc(-c2cc(-c3cccc(C(=N)N)c3)on2)cc1`, the Inhibition in experiment [1] is given as 96%; in experiment [2], 45%; in experiment [3] it was 7%.
On to `CC1CN(Cc2ccc(-c3ccc(-c4nc5ccccc5[nH]4)cc3)cc2)CC(C)O1.O=C(O)C(F)(F)F` (centres undefined), for which the Inhibition is given as 98% in experiment [1], 96% in experiment [2] and 48% in experiment [3].
Turning to `CC(C)(C)c1ccc(CN2CCCCC(NC(=O)c3cc(-c4cccc(F)c4)cs3)C2)cc1.O=C(O)C(F)(F)F` (centres undefined), the Inhibition in experiment [1] came to 98%; in experiment [2], 84%; in experiment [3], 8%.
As to `O=c1cc(NCCC2CC=CCN2Cc2ccc(Cl)c(Cl)c2)[nH]c2ccccc12` (centres undefined), the Inhibition in experiment [1] was found to be 94%; in experiment [2] it was 77%; in experiment [3] it was 7%.
Take `COc1ccccc1-c1[nH]c2ccccc2c1CN1CCC(c2c(C)cccc2C)CC1`: the Inhibition in experiment [1] is given as 96%; in experiment [2], 13%; in experiment [3], 49%.
Taken in the same sequence, the figures for `Cc1cc(N[C@@H](CC(C)C)C(=O)NC2CCCC2)nc(NCCc2ccc(F)cc2)n1.O=C(O)C(F)(F)F` were 100%, 47% and 15%.
Consider `CN1CCN(Cc2ccc(-c3ccc4c(Nc5ccc(Oc6ccccc6)cc5)ccnc4c3)o2)CC1`, for which the Inhibition in experiment [1] turned out to be 99%; in experiment [2], 99%; in experiment [3], 23%.
For `CN1CCN(c2ccnc3ccc(NC(=O)Cc4ccc5ccccc5c4)cc23)CC1`, the values for the Inhibition in experiment [1], in experiment [2] and in experiment [3] were 100%, 89% and 6%, respectively.
On to `Cc1cc(Cl)c(S(=O)(=O)N2CCc3ccccc32)cc1OCC(=O)NC1CCCCC1`, for which the Inhibition in experiment [1] is recorded as 100%; in experiment [2], 93%; in experiment [3] it was 28%.
